# Measurements: PubChem BioAssay (NCATS)
# Inconclusive results are not listed. Unmarked numbers belong to inactive results. Calls come from the whole dose curve; as a rule, active = well fitted activation curve with a large enough effect; inconclusive = small, poorly fitted or top-dose-only effect, or effect the other way; inactive = flat fitted curve, though single readings scatter.
# Assay: Cellular Toxicity (caspase-3) NIH 3T3 (AID 666);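 note: caspase signal read after 16 h compound exposure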
# Settings: NIH 3T3 caspase-3 activation, apoptosis/toxicity, 0% DMSO, 100% is 100 µM tamoxifen; series mostly up to 92.2 µM; caspase-3 activation: at the top concentration
# Source text: NIH Chemical Genomics Center [NCGC]
# NIH Molecular Libraries Screening Centers Network [MLSCN]
# National Institutes of Environmental Health Sciences [NIEHS]
# National Toxicology Program [NTP]
# We have developed a 1536-well cell-based assay for quantitative high throughput screening (qHTS) against a number of cell lines to determine in vitro caspase 3/7 of small molecules. This particular assay uses the NIH 3T3 cell line which is derived from mouse fibroblasts.
# NCGC Assay Protocol Summary:
# The Caspase-Glo 3/7 assay (Promega) is a homogeneous method to measure caspase-3 and caspase-7 activities in cultured cells. The quantitation of caspase 3/7 activity is based on the cleavage of a peptide-aminoluciferin substrate. After caspase cleaves the substrate the free aminoluciferin is liberated and serves as the substrate of luciferase, which generates the light. The luminescent signal is proportional to amount of caspase 3/7 activity present.
# Using the Caspase-Glo 3/7 assay, the amount of caspase 3/7 activity was measured in the NIH 3T3 cell line with complete culture medium following compound treatment for 16 hours. The assay was performed in opaque white 1536-well plates. In the screen, tamoxifen and doxorubicin were used as positive controls. Library compounds were measured for their ability to cause the activation of caspase 3/7 in the cell line, as reflected by an increase in luminescence signal, in a concentration-dependent manner. Data were normalized to the controls for basal activity (DMSO only) and 100% stimulation (100 uM tamoxifen). AC50 values were determined from concentration-response data modeled with the standard Hill equation.
# qHTS protocol for caspase 3/7 assay in NIH 3T3 cells
# [Step] [Parameter] [Value] [Description]
# 1. Reagent; 5 uL; 1000 NIH 3T3 cells/well
# 2. Time; 5 hr; 37 °C incubation
# 4. Controls; 23 nL; Tamoxifen 0.23 uM to 100 uM & Doxorubicin 7.0 pM to 100 uM
# 5. Time; 16 hr; 37 °C incubation
# 6. Reagent; 5 uL; Caspase-Glo 3/7 reagent
# 7. Time; 20 min; Room Temperature
# 8. Detection; Luminescence; Viewlux plate reader
# Keywords: caspase 3/7, apoptosis, NIH 3T3 cell line, luminescence, NTPHTS, NTPHTS_NCGC, NIEHS, EPA, DSSTox, MLSMR, MLSCN, NIH Roadmap, qHTS, NCGC
row,SMILES,caspase-3 activation [%]
1,COc1ccc(CN(CCN(C)C)c2ccccn2)cc1,-5.5
2,NC(=Nc1ccccc1)Nc1ccccc1,-4.32
3,CCCCOCCOCCOCc1cc2c(cc1CCC)OCO2,-3.31
4,Nc1ncn([C@@H]2O[C@H](CO)[C@@H](O)[C@H]2O)c(=O)n1,2.16
5,COc1cc(Cc2cnc(N)nc2N)cc(OC)c1OC,-0.411
6,O=c1[nH]c(=O)n([C@H]2C[C@H](O)[C@@H](CO)O2)cc1Br,-1.32
7,COC(=O)[C@H]1[C@H]2C[C@@H]3c4[nH]c5cc(OC)ccc5c4CCN3C[C@H]2C[C@@H](OC(=O)c2cc(OC)c(OC)c(OC)c2)[C@@H]1OC,-1.75
8,CCCCNC(=O)NS(=O)(=O)c1ccc(C)cc1,-2.51
9,NC(=O)N1c2ccccc2C=Cc2ccccc21,-3.52
10,CN=C(NC#N)NCCSCc1nc[nH]c1C,0.437
11,Nc1nc(N)c2nc(-c3ccccc3)c(N)nc2n1,2.48
